Laboratory results as given in PubChem BioAssay AID1159580 (chemical genetic matrix, 2015).
Screen size: about 5,500 compounds; about 2,000 (36%) were called active. Inconclusive results (about 18%) are left out. No stated cut-off is given here; in the data, active means normalized growth mostly below about 0.91 (no sharp cut-off); inconclusive means no clear call, values can overlap the other calls; inactive means mostly above about 0.92. The list shows a part of the results.

Test: chemical genetic growth profiling, strain panel (AID 1159580);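 further: tested at 20 µM; growth read once vehicle control cultures reached saturation at 30 °C; 1 = growth at the plate median or of vehicle wells; lower values mean less growth of the strain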
Conditions: S. cerevisiae deletion strains, growth OD
[1] = locus YAL013W, strain DEP1, hits give low values
[2] = locus YBR229C, strain ROT2, hits give low values
[3] = locus YDL101C, strain DUN1, hits give low values
[4] = locus YDL134C, strain PPH21, hits give low values
[5] = locus YDR150W, strain NUM1, hits give low values
[6] = locus YEL061C, strain CIN8, hits give low values
[7] = locus YGR078C, strain PAC10, hits give low values
[8] = locus YHR030C, strain SLT2, hits give low values
[9] = locus YHR087W, strain rtc3, hits give low values
[10] = locus YJL187C, strain SWE1, hits give low values
[11] = locus YJR043C, strain POL32, hits give low values
[12] = locus YJR075W, strain HOC1, hits give low values
[13] = locus YLR039C, strain RIC1, hits give low values
[14] = locus YLR058C, strain SHM2 (second series), hits give low values
[15] = locus YLR085C, strain ARP6, hits give low values
[16] = locus YLR262C, strain YPT6, hits give low values
[17] = locus YML094W, strain GIM5, hits give low values
[18] = locus YMR219W, strain ESC1, hits give low values
[19] = locus YMR263W, strain SAP30, hits give low values
[20] = locus YNL153C, strain GIM3, hits give low values
[21] = locus YNL298W, strain CLA4 (second series), hits give low values
[22] = locus YNL322C, strain KRE1, hits give low values
[23] = locus YNR030W, strain Alg12, hits give low values
[24] = locus YPL055C, strain LGE1, hits give low values
[25] = locus YPL241C, strain CIN2, hits give low values
[26] = locus YPR135W, strain CTF4, hits give low values
[27] = locus YAR019C, strain CDC15, hits give low values
[28] = locus YBL105C, strain PKC1, hits give low values
[29] = locus YBR135W, strain CKS1, hits give low values
[30] = locus YBR136W, strain MEC1, hits give low values
[31] = locus YBR160W, strain CDC28, hits give low values
[32] = locus YDL017W, strain CDC7, hits give low values
[33] = locus YDL028C, strain MPS1, hits give low values
[34] = locus YDL108W, strain KIN28, hits give low values
[35] = locus YDL132W, strain cdc53, hits give low values
[36] = locus YDL214C, strain PRR2, hits give low values
[37] = locus YDR052C, strain DBF4, hits give low values
[38] = locus YDR054C, strain cdc34, hits give low values
[39] = locus YDR226W, strain ADK1, hits give low values
[40] = locus YDR477W, strain SNF1, hits give low values
[41] = locus YER123W, strain YCK3, hits give low values
[42] = locus YER133W, strain GLC7, hits give low values
[43] = locus YFL009W, strain cdc4, hits give low values
[44] = locus YFL029C, strain CAK1, hits give low values
[45] = locus YFR003C, strain YPI1, hits give low values
[46] = locus YFR019W, strain FAB1, hits give low values
[47] = locus YFR028C, strain CDC14, hits give low values
[48] = locus YGR040W, strain KSS1, hits give low values
[49] = locus YGR052W, strain FMP48, hits give low values
[50] = locus YGR092W, strain DBF2, hits give low values
[51] = locus YHR079C, strain IRE1, hits give low values
[52] = locus YHR082C, strain KSP1, hits give low values
[53] = locus YHR205W, strain SCH9, hits give low values
[54] = locus YIL147C, strain SLN1, hits give low values
[55] = locus YJL095W, strain BCK1, hits give low values
[56] = locus YJL128C, strain PBS2, hits give low values
[57] = locus YJL157C, strain FAR1, hits give low values
[58] = locus YJR016C, strain ILV3, hits give low values
[59] = locus YJR066W, strain TOR1 (second series), hits give low values
[60] = locus YJR066W, strain TOR1, hits give low values
[61] = locus YKL048C, strain ELM1, hits give low values
[62] = locus YKL067W, strain YNK1, hits give low values
[63] = locus YKL101W, strain HSL1, hits give low values
[64] = locus YKL193C, strain SDS22, hits give low values
[65] = locus YKL203C, strain TOR2, hits give low values
[66] = locus YLR113W, strain HOG1, hits give low values
[67] = locus YLR133W, strain CKI1, hits give low values
[68] = locus YLR403W, strain SFP1, hits give low values
[69] = locus YML070W, strain DAK1, hits give low values
[70] = locus YMR001C, strain CDC5, hits give low values
[71] = locus YMR205C, strain PFK2 (second series), hits give low values
[72] = locus YMR277W, strain FCP1, hits give low values
[73] = locus YNL006W, strain LST8, hits give low values
[74] = locus YNL020C, strain ARK1, hits give low values
[75] = locus YNL161W, strain CBK1, hits give low values
[76] = locus YNL183C, strain NPR1, hits give low values
[77] = locus YNL207W, strain RIO2, hits give low values
[78] = locus YNL222W, strain SSU72, hits give low values
[79] = locus YNL307C, strain MCK1 (second series), hits give low values
[80] = locus YOL078W, strain AVO1, hits give low values
[81] = locus YOL136C, strain PFK27, hits give low values
[82] = locus YOR061W, strain CKA2, hits give low values
[83] = locus YOR119C, strain RIO1, hits give low values
[84] = locus YOR231W, strain MKK1, hits give low values
[85] = locus YOR329C, strain SCD5, hits give low values
[86] = locus YPL031C, strain PHO85, hits give low values
[87] = locus YPL153C, strain RAD53, hits give low values
[88] = locus YPL204W, strain HRR25, hits give low values
[89] = locus YPL209C, strain IPL1, hits give low values
[90] = locus YPL256C, strain CLN2, hits give low values
[91] = locus YPR025C, strain CCL1, hits give low values
[92] = locus YPR106W, strain ISR1, hits give low values
[93] = locus YPR111W, strain DBF20, hits give low values
[94] = strain NNK1, hits give low values
[95] = strain TSCII, hits give low values

Measured: normalized growth

O=C1CSCC(=O)N1c1ccc(F)c(Cl)c1
active: [23] 0.281 | [25] 0.378
inactive: [1] 0.993 | [2] 0.994 | [3] 1 | [4] 0.99 | [5] 0.935 | [6] 0.984 | [7] 0.994 | locus YGR229C, strain SMI1, hits give low values 0.985 | [8] 0.996 | [9] 0.981 | [10] 1 | [11] 0.925 | [12] 0.989 | [13] 1.02 | [14] 1 | [15] 0.978 | [16] 0.995 | [17] 0.992 | [18] 1 | [19] 0.994 | [20] 0.997 | [21] 0.998 | [22] 0.979 | [24] 0.97 | [26] 1

CC1=CC(=O)N(c2ccc(OC(F)(F)F)cc2)C1=O
inactive: [56] 0.9 | [92] 0.901 | [93] 0.907 | [94] 0.893
active: [27] 0.852 | [28] 0.873 | [29] 0.857 | [30] 0.87 | [31] 0.873 | [32] 0.872 | [33] 0.857 | [3] 0.869 | [34] 0.868 | [35] 0.847 | [36] 0.467 | [37] 0.883 | [38] 0.853 | [39] 0.862 | [40] 0.377 | [41] 0.281 | [42] 0.339 | [43] 0.849 | [44] 0.837 | [45] 0.878 | [46] 0.512 | [47] 0.865 | [48] 0.384 | [49] 0.421 | [50] 0.217 | [8] 0.283 | [51] 0.35 | [52] 0.316 | [53] 0.331 | [54] 0.873 | [55] 0.302 | [57] 0.487 | [58] 0.862 | [59] 0.39 | [60] 0.272 | [61] 0.556 | [62] 0.509 | [63] 0.494 | [64] 0.863 | [65] 0.382 | [66] 0.336 | [67] 0.531 | [68] 0.326 | [69] 0.401 | [70] 0.854 | [71] 0.563 | [72] 0.868 | [73] 0.885 | [74] 0.558 | [75] 0.865 | [76] 0.201 | [77] 0.847 | [78] 0.864 | [79] 0.413 | [80] 0.858 | [81] 0.436 | [82] 0.576 | [83] 0.384 | [84] 0.4 | [85] 0.869 | [86] 0.311 | [87] 0.372 | [88] 0.391 | [89] 0.862 | [90] 0.33 | [91] 0.855 | [95] 0.859

CC1=CC(=O)N(c2ccc(F)c(Cl)c2)C1=O
active: [3] 0.76 | [36] 0.345 | [40] 0.376 | [41] 0.243 | [42] 0.371 | [46] 0.443 | [48] 0.461 | [49] 0.387 | [50] 0.335 | [8] 0.173 | [51] 0.195 | [52] 0.235 | [53] 0.395 | [55] 0.168 | [57] 0.377 | [59] 0.219 | [60] 0.166 | [61] 0.474 | [62] 0.347 | [63] 0.386 | [65] 0.506 | [66] 0.335 | [67] 0.457 | [68] 0.404 | [69] 0.274 | [71] 0.407 | [74] 0.477 | [76] 0.156 | [79] 0.34 | [81] 0.335 | [82] 0.549 | [83] 0.524 | [84] 0.225 | [86] 0.233 | [87] 0.398 | [88] 0.455 | [90] 0.206
inactive: [27] 0.966 | [28] 0.974 | [29] 0.964 | [30] 0.971 | [31] 0.975 | [32] 0.966 | [33] 0.976 | [34] 0.979 | [35] 0.986 | [37] 0.978 | [38] 0.983 | [39] 0.97 | [43] 0.974 | [44] 0.96 | [45] 0.975 | [47] 0.967 | [54] 0.975 | [56] 0.953 | [58] 0.987 | [64] 0.974 | [70] 0.962 | [72] 0.973 | [73] 0.982 | [75] 0.963 | [77] 0.973 | [78] 0.973 | [80] 0.966 | [85] 0.98 | [89] 0.964 | [91] 0.97 | [92] 0.974 | [93] 0.976 | [94] 0.973 | [95] 0.966

O=C1C2C3C=CC(C3)C2C(=O)N1c1ccc(F)c(F)c1 (configuration not stated)
inactive: [1] 1.01 | [2] 1.03 | locus YCL061C, strain MRC1, hits give low values 0.986 | [3] 0.993 | [4] 0.999 | [5] 0.997 | [6] 1.03 | [7] 0.994 | [8] 1.01 | [9] 0.995 | [10] 1.01 | [11] 0.957 | [12] 1.01 | locus YKL190W, strain CNB1, hits give low values 0.99 | [13] 0.995 | [14] 0.981 | [15] 1.06 | [16] 0.992 | [17] 1.01 | [18] 1 | [19] 1 | [20] 0.983 | [21] 0.982 | [22] 1.02 | [23] 1.02 | [24] 1.06 | [25] 0.994 | [26] 0.975
